Most compounds without a hit are left out; they make up all but 20% or so of the library.
CHX counter-1: counter-screen for Shiga toxin inhibitors: cycloheximide protein synthesis inhibition; actives 12% (n = 300,000); cell reporter, cycloheximide protein synthesis inhibition counterscreen; max response, %; in the data active means max response mostly above about 13%, no sharp cut-off; inactive means mostly below about 14%; further: read at 38.3 µM for the half of the compounds with a filed dose; 0% is about no effect
Pf growth 96h: P. falciparum growth inhibition at 96 hours | AID 504834 | P. falciparum luciferase reporter growth, 96 h | Potency, µM (series often up to 28.7 µM), without a hit: at the top dose activity change, negative = inhibition, most hits filed as inhibitors | actives 6.9% (n = 320,000); further: potency means the concentration at half of the fitted maximal effect; on the % scale 0 is the no-effect control and ±100 the full control effect
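Parasite growth measured via integrated firefly luciferase reporter in P. falciparum. Infected erythrocytes at 2% hematocrit, 0.05% parasitemia final were treated 96 hours at 37 C under 5% CO2, and luminescence was read.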
Shiga toxin inh: blocks Shiga toxin action in Vero cells; inhibition, % at 38.7 µM; Vero cells, Shiga toxin protein synthesis inhibition reporter; actives 9.2% (n = 290,000); in the data active means inhibition mostly above about 28%, no sharp cut-off; inactive means mostly below about 43%; further: 0% is about no effect
Pf growth 48h: P. falciparum growth inhibition at 48 hours (one generation); P. falciparum luciferase growth in erythrocytes, 48 h; Potency, µM (doses to about 28.7 µM), for inactives: at the highest dose activity change, negative = inhibition, usual class: inhibitors; actives 5.9% (n = 310,000); AID 504832; further: potency means the concentration at half of the fitted maximal effect; on the % scale 0 is the no-effect control and ±100 the full control effect
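Compounds are pin-transferred into medium, infected erythrocytes (2% hematocrit, 0.1% parasitemia final) are added, and plates sit one parasite generation at 37 C in 5% CO2. Detection reagent is then added and luminescence measured.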
HCMV inh: blocks human cytomegalovirus replication; activity change, negative = inhibition, % at 57.5 µM; actives 4.5% (n = 410,000); HFF cells, HCMV-luciferase reporter, 72 h; stronger effect = lower value; AID 1259415; in the data active means activity change below about -60%; inconclusive means no clear call, values can overlap the other calls; inactive means above about -39%; further: on the % scale 0 is the no-effect control and ±100 the full control effect
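Human foreskin fibroblasts infected with luciferase-reporter HCMV at MOI 1 PFU/cell, compounds at two doses. Luciferase measured 72 h post infection; normalized to buffer-only basal and Salinomycin (10uM) controls.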
CHX counter-2: affects protein synthesis reporter in cycloheximide counter-screen | shares compounds with Shiga toxin inh | Cycloheximide counterscreen, protein synthesis reporter, Shiga toxin assay | Potency, µM (top dose mostly 38.3 µM), for the others: at the highest dose activity (activation), actives largely listed as activators | actives 3% (n = 510); calls by dose curve; further: potency means the concentration at half of the fitted maximal effect; 0% is about no effect
Numbers without * were called inactive. Unless noted, the call rests on the fitted dose curve; in most records, active means well fitted inhibition curve with a large enough effect; inconclusive means small, poorly fitted or top-dose-only effect, or another doubt; inactive means no such curve, though single readings can be large or run the other way.

`COc1ccc(OCCCN(C)Cc2ccccc2)cc1` gave CHX counter-1 -3, Pf growth 96h 14%, Pf growth 48h inconclusive and HCMV inh 5.
Cc1cc(C)nc(Sc2ccc3nnnn3n2)n1 was read as CHX counter-1 10, Pf growth 96h 20%, Shiga toxin inh 31*, Pf growth 48h 26%, HCMV inh -37 and CHX counter-2 9%.
For Cc1ccc(NC(=O)CCC(=O)NNC(=O)C(c2ccccc2)c2ccccc2)c(C)c1 the results were CHX counter-1 -2, Pf growth 96h 12%, Shiga toxin inh 2, Pf growth 48h 4% and HCMV inh 28.
`O=C(Cc1c[nH]c2ccccc12)NCc1ccc(Cl)cc1` gave CHX counter-1 10, Pf growth 96h 57%, Shiga toxin inh 30*, Pf growth 48h 2%, HCMV inh 2 and CHX counter-2 7%.
`O=C(O)CC(c1ccccc1)N1C(=O)c2cccc([N+](=O)[O-])c2C1=O` (stereo not drawn) gave CHX counter-1 1, Pf growth 96h 0%, Shiga toxin inh 1, Pf growth 48h 7% and HCMV inh 56.
`COCc1cc(C)nc(N2CCCCC2)c1C#N` gave CHX counter-1 3, Pf growth 96h -4%, Shiga toxin inh 27, Pf growth 48h -3% and HCMV inh 0.
For Cc1cc(NC(=O)/C=C/c2ccc(Br)cc2)no1 the results were CHX counter-1 7, Pf growth 96h inconclusive, Shiga toxin inh 56*, Pf growth 48h inconclusive, HCMV inh 26 and CHX counter-2 inconclusive.
For CCN(CC)CC(=O)Nc1ccc(-c2nc3cc(NC(=O)CN(CC)CC)ccc3o2)cc1 the results were CHX counter-1 8, Pf growth 96h -3%, Shiga toxin inh 81*, Pf growth 48h 2.6µM*, HCMV inh 140 and CHX counter-2 2%.
For O=c1[nH]nc(CNc2ccc(C(F)(F)F)cc2)c2ccccc12 the results were CHX counter-1 15, Pf growth 96h 158%, Shiga toxin inh 29*, Pf growth 48h 59%, HCMV inh 4 and CHX counter-2 inconclusive.
For O=C(CSCc1ccco1)NC1CCCC1 the results were CHX counter-1 3, Pf growth 96h 20%, Shiga toxin inh 29*, Pf growth 48h 4%, HCMV inh -33 and CHX counter-2 2%.
`COc1cccc(CNC(=O)c2sc3nc4n(c(=O)c3c2C)CCC4)c1` gave HCMV inh 6.
Screening COc1ccc(Cl)cc1C(=O)n1nc(C)cc1C returned CHX counter-1 14, Pf growth 96h -8%, Shiga toxin inh -3, Pf growth 48h 9% and HCMV inh 9.
For CN1CCC(=O)N([C@H](CSc2ccccc2)Cc2ccccc2)CC1 the results were CHX counter-1 -2, Pf growth 96h inconclusive, Shiga toxin inh -1, Pf growth 48h 1% and HCMV inh -11.
`COC(=O)C1=C(C)N(CCCC(=O)O)C(=O)NC1c1ccc(C#N)cc1` (stereo not drawn) gave HCMV inh -4.
C=CCN(Cc1nc(-c2ccccc2)no1)C(=O)c1ccc2c(c1)OCO2 was read as CHX counter-1 -2, Pf growth 96h -3%, Shiga toxin inh -13, Pf growth 48h 12% and HCMV inh -9.
Screening O=[N+]([O-])c1cccc(S(=O)(=O)Nc2ccc3cn[nH]c3c2)c1 returned HCMV inh 8.
`Cc1oncc1-c1csc(-c2ccccc2Cl)n1` gave CHX counter-1 9, Pf growth 96h 105%, Shiga toxin inh 121*, Pf growth 48h 19%, HCMV inh inconclusive and CHX counter-2 inconclusive.
Screening Cc1ccccc1C(=O)NN1CCOCC1 returned CHX counter-1 -1, Pf growth 96h inconclusive, Shiga toxin inh 21*, Pf growth 48h -4%, HCMV inh 24 and CHX counter-2 -1%.
COc1ccc(N2CCN(S(=O)(=O)c3ccc4oc(=O)c5ncn(C)c5c4c3)CC2)cc1 was read as HCMV inh 14.
Screening Cc1ccc(Sc2ncnc3onc(C)c23)cc1 returned CHX counter-1 1, Pf growth 96h inconclusive, Shiga toxin inh -18, Pf growth 48h inconclusive and HCMV inh 64.
C/C(=N\NC(=O)c1nnn(-c2nonc2N)c1-c1cccs1)c1ccc(C)cc1 was read as CHX counter-1 -3, Pf growth 96h -22%, Shiga toxin inh 10, Pf growth 48h -4% and HCMV inh 0.
Cc1ccc2[nH]c(=O)c(CN(CCCN3CCOCC3)C(=O)Nc3ccc(Cl)cc3)cc2c1 was read as CHX counter-1 9, Pf growth 96h 0%, Shiga toxin inh 48*, Pf growth 48h 3.7µM*, HCMV inh -7 and CHX counter-2 0%.
`Cc1nn(-c2ccc(C(=O)O)cc2)c2c1C(=O)CC(C)(C)C2` gave CHX counter-1 -2, Pf growth 96h -17%, Shiga toxin inh 81*, Pf growth 48h 23%, HCMV inh 10 and CHX counter-2 -5%.
CCN(C1CCCCC1)S(=O)(=O)c1ccc(S(=O)(=O)NCc2ccncc2)cc1 was read as CHX counter-1 1, Pf growth 96h inconclusive, Shiga toxin inh 39*, Pf growth 48h inconclusive, HCMV inh inconclusive and CHX counter-2 -4%.
For Cc1oc(C(C)(C)C)cc1C(=O)NCC(=O)NCC(=O)O the results were CHX counter-1 2, Pf growth 96h -4%, Shiga toxin inh 50*, Pf growth 48h inconclusive, HCMV inh 6 and CHX counter-2 -3%.
`O=C(Cc1cccs1)Nc1nc(-c2ccc(F)c(F)c2)cs1` gave CHX counter-1 11, Pf growth 96h inconclusive, Shiga toxin inh 44*, Pf growth 48h inconclusive, HCMV inh 16 and CHX counter-2 4%.
Screening COc1cc2c(c(OC)c1OC)-c1c(cc(OC)c(OC)c1OC)C[C@](C)(O)[C@@H](C)C2 returned CHX counter-1 1, Pf growth 96h inconclusive, Shiga toxin inh 49*, Pf growth 48h 39%, HCMV inh 12 and CHX counter-2 -1%.
CCOC(=O)Cc1csc(NC(=O)CSc2ncnc3c2cnn3-c2ccc(OC)cc2)n1 was read as CHX counter-1 19, Pf growth 96h inconclusive, Shiga toxin inh 81*, Pf growth 48h 9.3µM*, HCMV inh -2 and CHX counter-2 inconclusive.
Screening CC1(C)Cc2cccc(OCC(=O)Nc3ccc(S(N)(=O)=O)cc3)c2O1 returned Pf growth 96h -3%, Pf growth 48h 6% and HCMV inh -17.
For CC(C)(C)NC(=O)c1ccc(COc2ccccc2Br)o1 the results were CHX counter-1 8, Pf growth 96h inconclusive, Shiga toxin inh 34*, Pf growth 48h inconclusive, HCMV inh -15 and CHX counter-2 1%.
`Cc1ccc(O)c(NC(=O)c2cc(C)no2)c1` gave CHX counter-1 1, Pf growth 96h 55%, Shiga toxin inh 38*, Pf growth 48h 24%, HCMV inh 110 and CHX counter-2 6%.
